EPAC2 ag: EPAC2 (human) agonism; 0.079% of 360,000 active; Potency, µM (series often up to 154 µM), for inactives: at the highest dose activation, hits mostly activators; Q8WZA2; AID 720711; EPAC2 activation, biochemical qHTS; response scale: 100% = 6.5 mM cAMP response; also: nearly all actives have a fitted effect of over 50% in size
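qHTS, titration series. 100 nM EPAC2 / 250 nM Rap1B-BODIPY-GDP / 50 uM GDP; RT; ex 480/em 540 nm, 5-min reads to 30 min. Norm. to 6.5 mM cAMP = activation.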
EPAC1 agonist: EPAC1 (human) agonism; O95398; EPAC1 agonist qHTS, biochemical assay; response scale: 100% = response to 6.5 mM cAMP; Potency, µM (highest dose often 154 µM), for the others: top-dose activation, actives largely listed as activators; 0.073% of 360,000 active; AID 720707; also: nearly all actives have a fitted effect of over 60% in size
Target sequence (O95398 whole entry, looked up): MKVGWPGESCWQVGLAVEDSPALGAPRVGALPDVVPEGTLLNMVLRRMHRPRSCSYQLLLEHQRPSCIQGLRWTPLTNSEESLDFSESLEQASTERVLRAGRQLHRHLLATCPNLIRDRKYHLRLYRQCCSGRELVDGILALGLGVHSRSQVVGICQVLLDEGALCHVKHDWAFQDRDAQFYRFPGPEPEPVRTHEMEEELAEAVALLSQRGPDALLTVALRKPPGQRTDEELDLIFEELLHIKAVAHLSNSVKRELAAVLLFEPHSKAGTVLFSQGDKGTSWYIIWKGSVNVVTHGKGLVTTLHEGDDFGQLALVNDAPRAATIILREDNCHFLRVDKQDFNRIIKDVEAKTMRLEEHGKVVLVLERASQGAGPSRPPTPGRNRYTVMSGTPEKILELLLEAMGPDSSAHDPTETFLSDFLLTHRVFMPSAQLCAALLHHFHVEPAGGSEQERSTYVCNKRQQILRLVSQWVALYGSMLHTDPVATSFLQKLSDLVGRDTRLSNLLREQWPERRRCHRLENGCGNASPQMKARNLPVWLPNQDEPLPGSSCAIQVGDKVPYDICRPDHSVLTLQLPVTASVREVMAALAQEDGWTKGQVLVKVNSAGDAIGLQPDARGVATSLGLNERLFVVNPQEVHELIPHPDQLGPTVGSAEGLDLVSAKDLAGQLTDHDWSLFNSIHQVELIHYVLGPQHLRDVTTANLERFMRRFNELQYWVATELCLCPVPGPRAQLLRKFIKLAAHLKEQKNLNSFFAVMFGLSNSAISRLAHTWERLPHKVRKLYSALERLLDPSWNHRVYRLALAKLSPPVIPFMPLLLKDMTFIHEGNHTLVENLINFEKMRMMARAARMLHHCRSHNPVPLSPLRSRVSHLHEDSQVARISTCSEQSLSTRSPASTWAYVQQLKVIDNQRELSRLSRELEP
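Read-out is the fluorescence drop as BODIPY-GDP leaves Rap1B (480 nm excitation, 540 nm emission), recorded every 5 minutes over 30 minutes. Reactions held 100 nM EPAC1, 250 nM Rap1B–BODIPY-GDP and 50 uM GDP, with 6.5 mM cAMP setting full activation.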
EPAC2 antagonist: antagonists of human EPAC2 | Q8WZA2 | EPAC2 GEF exchange of Rap1B-BODIPY-GDP, fluorescence | AID 720708 | Potency, µM (top dose mostly 114 µM), for inactives: at the top dose activity, negative = inhibition, most hits filed as inhibitors | 0.18% of 360,000 active; also: % is scaled to controls: 0 for no effect and ±100 for the full control effect; nearly all actives have a fitted effect of over 45% in size
EPAC1 antag: blocks human EPAC1 exchange factor | O95398 | EPAC1 GEF assay, Rap1b-BODIPY-GDP exchange fluorescence | Potency, µM (top dose mostly 115 µM), for the others: at the top dose activity change, negative = inhibition, most hits filed as inhibitors | 0.14% of 360,000 active | AID 720709;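 also: plate controls were vehicle for no effect and positive control for full effect; nearly all actives have a fitted effect of over 50% in size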
USP1-UAF1 inh: inhibitors of human USP1/UAF1 deubiquitinase; Potency, µM (doses to about 57.1 µM), inactives show at the highest dose activity change, negative = inhibition, most hits filed as inhibitors; 0.23% of 390,000 active; recombinant USP1/UAF1, Ub-Rhodamine cleavage fluorescence; O94782; also: % is scaled to controls: 0 for no effect and ±100 for the full control effect; nearly all actives have a fitted effect of over 60% in size
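USP1/UAF1 complex (1 nM) preincubated 15 min at room temperature with compound, then Ub-Rho substrate (150 nM final) added. Kinetic fluorescence at 480/540 nm over 6 reads at 60 s intervals; 50 mM HEPES pH 7.8, 0.5 mM EDTA, 0.1 mg/ml BSA, 1 mM TCEP, 0.01% Tween-20.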
* marks the source's active call; other numbers are inactive results; i = inactive; ? = inconclusive; . = no result given. Shown are actives, neighbours in structure and some others; about 0.49% of the full set was active somewhere. Calls follow the shape of the dose curve; as a rule, active = well fitted curve in the direction sought with a large enough effect; inconclusive = small, poorly fitted or top-dose-only effect, or another doubt; inactive = no such curve, though single readings can be large; an effect the other way counts as inactive or inconclusive. Potency is read from the fitted curve at half-maximal effect.

SMILES | EPAC2 ag | EPAC1 agonist | EPAC2 antagonist | EPAC1 antag | USP1-UAF1 inh
CN(C)CC/C=C1/c2ccccc2Sc2c(O)cc(Cl)cc21 | 10% | 1% | 35µM* | -1% | -16%
C=C1CCN([C@@H](Cc2ccccc2)C(=O)O)S(=O)(=O)c2ccccc21 | 7% | 0% | 16% | 1% | -6%
Nc1ccc2nc3c(=O)n(CCc4ccccc4)c(=O)[nH]c3nc2c1 | 63µM* | 112µM* | 14% | 117% | 16µM*
COc1ccc(Cn2c(=O)[nH]c3cc(C(=O)N4CCN(c5cc(Cl)ccc5C)CC4)ccc3c2=O)cc1 | . | . | . | . | -25%
COc1cccc(OC)c1OC(=O)/C=C/c1ccc(C)o1 | 14% | 2% | 56µM* | -13% | ?
O=C1C(=Cc2ccccc2Cl)CCc2ccccc21 | 3% | -4% | 35µM* | ? | .
CCOC(=O)Nc1cc2c(c(N)n1)N=C(c1ccccc1)CN2 | 2% | 10% | 12% | 89µM* | ?
O=C(O)c1ccc(Nc2nc3ccccc3nc2NS(=O)(=O)c2cccs2)cc1 | -3% | 0% | -4% | ? | -16%
O=C(O)CCN1C(=O)/C(=C/c2ccc(-c3nc4ccccc4s3)o2)SC1=S | 3% | -6% | 2% | -24% | 7.1µM*
O=C(NCc1cccc(F)c1)c1cccc2c1C(=O)c1ccc(N3CCOCC3)cc1S2(=O)=O | 89µM* | 7% | -1% | -12% | -28%
CC(C)(C)C1CCc2c(sc(NC(=O)C3CC=CCC3C(=O)O)c2C#N)C1 (stereo not given) | -4% | -15% | -1% | -29% | -24%
CCN(CC)c1ccc2cc(-c3nc4ccccc4n3C)c(=O)oc2c1 | 11% | 27% | 17% | -15% | ?
Cc1ccc(NC(=O)N2CCC(CN3CCCCC3)CC2)c(Cl)c1 | . | . | . | . | 0%
CCOc1ccc(CC(=O)NCCc2csc(-c3ccc(C)cc3)n2)cc1 | . | . | . | . | -7%
O=C1C=C(Nc2ccc(O)cc2)C(=O)c2ccccc21 | -1% | -11% | 0% | -6% | -27%
CC(=O)c1ccc(NC(=O)CSC2=Nc3ccccc3N=C(c3ccc(F)cc3)C2)cc1 | . | . | . | . | -23%
CCc1ccc2ncc3c(-c4ccc(C)cc4)nn(CC(=O)Nc4ccc(C)cc4)c3c2c1 | . | . | . | . | -31%
CC(C)N(C(=O)Nc1ccc2nsnc2c1)C(C)C | ? | 17% | ? | ? | 6.3µM*
Cc1[nH]c(=O)nc(SCc2cccc(Cl)c2)c1C#N | -4% | -1% | -1% | ? | -16%
COc1ccc(N(C)C(=O)Nc2ccc3nsnc3c2)cc1 | -2% | -15% | 2% | -8% | -18%
CC(C)COc1ccc(C(=O)Nc2nnc(S(=O)(=O)N(C)Cc3ccco3)s2)cc1 | . | . | . | . | -15%
Cc1c(CCC(=O)O)c(=O)oc2c(C)c3occ(-c4ccc(Cl)cc4)c3cc12 | ? | ? | -14% | 40µM* | ?
COC(=O)C(C(C)=O)C1=C/C(=N\S(=O)(=O)c2ccc(C)cc2)c2ccccc2C1=O (stereo not given) | -5% | 3% | -7% | -7% | -20%
CN1CCc2nc3sc(C(=O)C45CC6CC(CC(C6)C4)C5)c(N)c3cc2C1 | ? | 12% | 50µM* | -19% | ?
CCCCC(CC)C(=O)Nc1ccc(C#N)cc1 (stereo not given) | 5% | 4% | -3% | -18% | 2%
SMILES | EPAC2 ag | EPAC1 agonist | EPAC2 antagonist | EPAC1 antag | USP1-UAF1 inh
COc1cccc(Cn2c(CNS(=O)(=O)c3ccc(C(C)(C)C)cc3)nc3cccnc32)c1 | . | . | . | . | -25%
COc1cc(/C=C/[N+](=O)[O-])ccc1OCc1cccc(C(=O)O)c1 | 18% | 8% | 22µM* | ? | -6%
O=c1oc2ccc(Cl)cc2nc1/C=C(\O)c1cccs1 | 100µM* | 12% | 100% | -12% | -7%
COc1ccc(CCNC(=O)c2cc3c(=O)[nH]c4ccc(C)cc4c3s2)cc1OC | . | . | . | . | -6%
O=C(CCc1cn(Cc2ccccc2F)c2ccccc12)NCc1ccc(Cl)cc1 | . | . | . | . | -17%
CN(C)c1nc(Oc2ccc(=O)[nH]n2)nc(N2CCOCC2)n1 | -7% | 7% | 25µM* | -8% | 10%

Compound activity: PubChem, National Center for Advancing Translational Sciences (NCATS)
